Source: PubChem
pCIP destab: p/CIP-EGFP fusion destabilizers, primary screen, fluorescence, F442A cells; Q05BA5; decrease of EGFP signal, % at 10 µM; 0.01% of 290,000 active; 16 h;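 active = EGFP signal decrease of at least 30% at 10 µM or well 3 SD below plate mean, unless failing retest; inactive = the rest, including hits failing retest or dose response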
UBC9 SUMO inh: inhibitors of in vitro SUMOylation cascade, primary screen, biochemical, HTRF, uHTS; inhibition, % at 35 µM; HTRF SUMOylation assay, SAE1/SAE2 + UBC9; AID 2006, 2009; 0.36% of 290,000 active; SUMO-conjugating enzyme UBC9 (Homo sapiens), P63279; in the data active = inhibition above about 50%, passing the limit was not always enough
PHOSPHO1 block: PubChem AID 1565. Phosphoethanolamine/phosphocholine phosphatase (Homo sapiens), Q8TCT1. recombinant PHOSPHO1, absorbance phosphatase assay. inhibition, % at 13.3 µM. 1.1% of 290,000 active; in the data active = inhibition above about 60%
NadD block: inhibitors of S. aureus NadD, primary screen, biochemical, colorimetric, uHTS; inhibition, % at 20 µM; 0.78% of 360,000 active; purified NadD enzyme, colorimetric absorbance read-out; in the data active = inhibition above about 26%
An asterisk follows results filed as active; nt = not tested or not shown. The list is not random: actives were taken first. Their share in the collection is about 1.8%.

SMILES	pCIP destab	UBC9 SUMO inh	PHOSPHO1 block	NadD block
Cc1cc(F)ccc1C(O)c1ncc(-c2cccc(F)c2)[nH]1 (centres undefined)	nt	nt	nt	-2.4
CC(=O)SC(C[N+](=O)[O-])c1cn(C(C)=O)c2ccccc12 (centres undefined)	8.9	-1.5	62.6*	5.9
COc1cccc(-c2nc(=S)c3c(o2)CCCC3)c1	-5.2	-3.2	61.0*	-6.8
Oc1ccc(/C=N/N(c2ccccc2)c2ccccc2)c(O)c1O	-1.1	17.1	31.1	37.3*
CCN(CC)c1ccc(NC(=O)COC(=O)CCC(=O)c2ccc(F)cc2)cc1	3.1	-9.5	85.0*	-12.7
COc1ccc(S(=O)(=O)NC(=O)C2(C)CCN2C(=O)C2(c3ccc(Cl)cc3)CCC2)cc1 (centres undefined)	nt	nt	nt	-0.6
O=C(Nc1nnc(-c2ccco2)s1)C1CCCCC1	-3.5	12.6	75.4*	6.8
O=C(NCc1ccc(F)cc1)c1cc(C2CCCCN2S(=O)(=O)c2cccs2)on1 (centres undefined)	nt	nt	nt	-5.4
COc1ccc2ccccc2c1CNC(=O)CC1C(=O)NCCN1CC(C)(C)C (centres undefined)	-0.9	4.0	41.2	1.4
CCOC(=O)N1CCN(C(=O)c2ccc(NS(=O)(=O)c3ccc4[nH]c(=O)[nH]c4c3)cc2)CC1	nt	nt	nt	3.0
S=c1[nH]ncn1/N=C/c1ccc(Br)cc1	-12.1	33.8	96.3*	2.2
O=C1[C@H]2[C@@H](c3ccccc3)N[C@]3(CCCN(Cc4ccc(F)cc4)C3=O)[C@H]2C(=O)N1Cc1ccccc1	nt	nt	nt	-2.8
O=C(O)CN1C(=O)/C(=C\c2cc(Br)ccc2OCc2ccc([N+](=O)[O-])cc2)SC1=S	-10.4	50.7*	nt	24.0
O=C1NC[C@@H](CCCCN2CCN(CC3CCCCC3)C(=O)C2=O)N(CC2CCCCC2)C1=O	nt	nt	nt	13.3
O=C(O)c1ccccc1C(=O)Nc1nccs1	12.0	7.7	-34.0	-5.3
COC/C=C/C1=CC2=CC(=O)C(C)(OC(=O)c3cnc4ccccc4n3)C(=O)C2=CN1c1ccccc1 (centres undefined)	-7.2	25.6	13.3	nt
C=CCSc1nnc(-c2ccccc2N=Cc2c(C)[nH]n(-c3ccccc3)c2=O)c(=O)[nH]1	-11.5	26.4	68.6*	8.9
O=C(N/N=C/c1cn(Cc2cccc(F)c2)c2ccccc12)c1cc(O)cc(O)c1	5.5	66.3*	-44.5	18.6
CCCCn1nnnc1C1(C)CCC(=O)N1c1ccc(N2CCOCC2)cc1 (centres undefined)	nt	nt	nt	-4.9
COc1ccccc1Oc1coc2c(CN(C)C)c(O)ccc2c1=O	0.6	37.6	-53.0	-8.3
Cc1ccccc1-n1c(SCC(=O)N2CCN(c3ccccc3)CC2)nnc1-c1ccncc1	0.2	3.8	65.5*	-3.5
CC(C)C[C@H](NC(=O)c1[nH]cnc1C(=O)Nc1ccc(CNC(=O)OC(C)(C)C)cc1)C(=O)OC(C)(C)C	-2.4	-31.5	-7.5	16.6
CC(=O)c1cccc(Nc2nc(-c3ccccc3)nc3ccccc23)c1	-8.4	6.2	-12.5	4.7
O=C1N=C(N2CCCCC2)SC1=C1CCCCC1	-7.1	13.2	18.6	4.4
COc1ccc(NC(=O)C2Cc3c(-c4ccc(Cl)cc4)ccnc3O2)cn1 (centres undefined)	nt	nt	nt	-9.0
SMILES	pCIP destab	UBC9 SUMO inh	PHOSPHO1 block	NadD block
Cc1ccc(-c2nnc(SCC(=O)N3CCOCC3)nc2-c2ccc(C)cc2)cc1	-18.5	15.8	68.4*	6.1
CCC(c1ccccc1)c1noc(CCN(CC)CC)n1 (centres undefined)	nt	nt	nt	-1.5
O=C(Nc1ccccc1F)C1CCCN(S(=O)(=O)c2ccccc2)C1 (centres undefined)	-12.5	5.4	38.5	-1.9
Cc1[nH]c2ccccc2c1C(=O)C(=O)N1CCN(C)CC1	5.2	0.5	68.5*	0.5
O=C(Nc1cc2c(oc1=O)CCCC2=O)c1cccc(Cl)c1	-2.9	20.0	64.6*	-6.7
COCCN=c1scc(-c2ccc3c(c2)NC(=O)CO3)n1/N=C(\C)c1ccc(O)cc1	-9.0	8.5	6.1	1.4
Nc1c(C(=O)N/N=C/c2cccnc2)oc2nc(-c3ccccc3)cc(-c3ccco3)c12	-11.4	28.5	17.1	7.3
C=CCn1c(SCC(=O)O)nnc1-c1ccc(C(C)(C)C)cc1	-4.3	-32.2	93.5*	0.3
O=C(CC1C[C@H](C(=O)N2CCCCC2)[C@@]2(CCc3ccccc3)c3[nH]c4ccccc4c3CCN2C1=O)NCc1ccco1 (some centres undefined)	nt	nt	nt	15.9
